Laboratory results as given in PubChem BioAssay (Tox21).
Inconclusive results are not listed. Values without a mark were called inactive. Calls follow the shape of the dose curve; as a rule, active = well fitted cell-killing curve with a large enough effect in the repeat runs; inconclusive = weak or mixed curves, or effect the other way; inactive = flat fitted curve, though single readings scatter.

Assay: qHTS RealTime-Glo MT Cell Viability Assay in HEK293 cells - 0 hour (AID 1224880); also: top concentration of the series differs between compounds; nearly all actives have a fitted effect of over 45% in size
Conditions: RealTime-Glo luminescence; series mostly up to 76.8 µM; activity change, negative = cytotoxicity: at the top concentration
Excerpt: U.S. Tox21 Program National Center for Advancing Translational Sciences [NCATS] NIH Chemical Genomics Center [NCGC] U.S. Environmental Protection Agency [EPA] National Institutes of Environmental Health Sciences [NIEHS] National Toxicology Program [NTP] U.S. Food and Drug Administration [FDA] Tox21 Assay Overview: Measure of cell viability is critical in the cell-base assay. Analysis of cell viability is necessary for the characterization of cell responses to cytotoxic drugs and environmental stress. A RealTime-Glo MT Cell Viability Assay to monitor cell viability in real time of continues cell culture during 40 hours of compound treatment was used to screen Tox21 10K library compounds in Hek293 cells. The RealTime-Glo MT Cell Viability Assay is a nonlytic, homogeneous, bioluminescent method to measure cell viability in real time using a simple, plate-based method. The assay involves adding NanoLuc luciferase and a cell-permeant prosubstrate to cells in culture. Viable cells reduce the proprietary prosubstrate to generate a substrate for NanoLuc luciferase. This substrate diffuses from cells into the surrounding culture medium, where it is rapidly used by the NanoLuc Enzyme to produce a luminescent signal. The signal correlates with the number of viable cells, making the assay well suited for cytotoxicity studies.
Tox21 Assay Protocol Summary: The mixture of Hek293 cell suspension and reagents were dispensed at 600cells/6 ul/well in 1536-well tissue culture treated black solid bottom plates using a Multidrop dispenser. After the assay plates were incubated at a 37 C/5% CO2 incubator for 5 hours, 23 nL of compounds dissolved in DMSO, positive and negative controls was transferred to the assay plate by a pintool work station. The plates were incubated at 37 C for 40 hours. The luminescence intensity were measured at 0h, 8h, 16h, 24h, 32h and 40h time points using ViewLux plate reader during compound treatment.
% is scaled to controls: 0 for no effect and ±100 for the full control effect.

Going from COP(=O)(OC)OC(c1ccc(Cl)cc1)P(=O)(OC)OC (stereo not given) to Cc1ccc2ccc(Cl)cc2n1, the “activity change, negative = cytotoxicity” value rises from 10.5% [at 35.3 µM] to 11.9% [at 35.3 µM].

First: CC(C)(C)c1nnc(NS(=O)(=O)c2ccc(N)cc2)s1
Second: Nc1ccc(S(=O)(=O)Nc2ccc(Cl)nn2)cc1
The “activity change, negative = cytotoxicity” value of the first is lower: -13.8% [at 35.3 µM] for the first, 0.473% [at 35.3 µM] for the second.

First: CNS(=O)(=O)CCc1ccc2[nH]cc(C3CCN(C)CC3)c2c1
Second: COc1ccc2c(c1)C(=O)N(CCc1ccc(S(=O)(=O)NC(=O)NC3CCCCC3)cc1)C(=O)C2(C)C
The “activity change, negative = cytotoxicity” value of the first is higher: -5.87% [at 35.3 µM] for the first, -18% [at 35.3 µM] for the second.

First: CC(=O)N[C@@H](CCC(=O)O)C(=O)O
Second: CCOc1cc(NC(C)=O)ccc1C(=O)OC
The “activity change, negative = cytotoxicity” value of the first is lower: -5.82% [at 35.3 µM] for the first, 5.54% [at 35.3 µM] for the second.

Compared with O=C1c2ccccc2C(=O)C1c1ccccc1, Cc1c(I)c(=O)n(-c2ccccc2)n1C is higher in “activity change, negative = cytotoxicity” value: 0.666% [at 35.3 µM] for the first, 5.11% [at 35.3 µM] for the second.

Going from Cc1cccc(C)c1OCC(C)N (stereo not given) to CC(C)NCC(O)COc1cccc2[nH]ccc12 (stereo not given), the “activity change, negative = cytotoxicity” value falls from 0.591% [at 35.3 µM] to -5.03% [at 35.3 µM].

First: COc1ccc(-c2cc(=O)c3c(O)cc(O[C@@H]4O[C@H](CO[C@@H]5O[C@@H](C)[C@H](O)[C@@H](O)[C@H]5O)[C@@H](O)[C@H](O)[C@H]4O)cc3o2)cc1O
Second: COc1ccc(C2CNC(=O)C2)cc1OC1CCCC1 (stereo not given)
The “activity change, negative = cytotoxicity” value of the first is higher: 8.9% [at 35.3 µM] for the first, -10.8% [at 35.3 µM] for the second.

Going from COC(=O)c1ccccc1C(=O)c1ccc(OCCN2CCCCC2)cc1 to O=C(CCN1CCN(CCO)CC1)N1c2ccccc2Sc2ccc(C(F)(F)F)cc21, the “activity change, negative = cytotoxicity” value falls from -1.54% [at 35.3 µM] to -3.7% [at 35.3 µM].

First: CCOC(=O)c1ncn2c1CN(C)C(=O)c1cc(F)ccc1-2
Second: Cc1ccsc1/C=C/C1=NCCCN1C
The “activity change, negative = cytotoxicity” value of the first is lower: -8.05% [at 35.3 µM] for the first, 0.917% [at 35.3 µM] for the second.

Compared with CC(C)C[C@H](NC(=O)CNC(=O)[C@H](Cc1ccc(O)cc1)NC(=O)[C@H](CO)NC(=O)[C@H](Cc1c[nH]c2ccccc12)NC(=O)[C@H](Cc1cnc[nH]1)NC(=O)[C@@H]1CCC(=O)N1)C(=O)N[C@@H](CCCN=C(N)N)C(=O)N1CCC[C@H]1C(=O)NCC(N)=O (stereo in doubt), C[C@H](N)[C@H](O)c1cccc(O)c1 is higher in “activity change, negative = cytotoxicity” value: -0.347% [at 35.3 µM] for the first, 7.2% [at 35.3 µM] for the second.

First: O=C1O[C@@H]2[C@@H](O)[C@H](O)O[C@@H]2[C@H]1O
Second: O=C(O)C(=O)Cc1ccccc1
The “activity change, negative = cytotoxicity” value of the first is higher: -0.135% for the first, -3.31% for the second.

First: O=Cc1ccc(Cl)c(Cl)c1
Second: O=C(O)c1ccc(Cl)cc1Cl
The “activity change, negative = cytotoxicity” value of the first is lower: -12.7% for the first, -0.492% for the second.

Going from CCCCCCCCC(=O)Cl to CCCCCOC(=O)CCC, the “activity change, negative = cytotoxicity” value falls from 3.27% to -4.88%.

First: N#Cc1ccc(C(=O)O)cc1
Second: O=C(c1ccc(O)cc1)c1ccc(O)c(O)c1O
The “activity change, negative = cytotoxicity” value of the first is higher: 11.1% for the first, -5.7% for the second.

Compared with CCc1ccc(C=O)cc1, CCCCOC(=O)c1ccccc1 is higher in “activity change, negative = cytotoxicity” value: 8.62% for the first, 8.92% for the second.

Compared with CCCOC(=O)C(C)O (stereo not given), O=C(/N=N/C(=O)OCc1ccccc1)OCc1ccccc1 is higher in “activity change, negative = cytotoxicity” value: -16.2% for the first, -0.633% for the second.

Going from CCOc1cc([N+](=O)[O-])c(OCC)cc1N1CCOCC1 to O=C(O)c1cc(Cl)cc([N+](=O)[O-])c1Cl, the “activity change, negative = cytotoxicity” value rises from 1.1% to 5.18%.

Compared with BrCc1cccc(Oc2ccccc2)c1, COc1cc(N)ccc1C is higher in “activity change, negative = cytotoxicity” value: -14.9% for the first, 9.51% for the second.

With C=COCCOCCOCCOC=C the “activity change, negative = cytotoxicity” value was -3.78%.

First: N[C@@H](CCC(=O)N[C@@H](CS)C(=O)NCC(=O)O)C(=O)O
Second: CCCCCCCC/C=C\CCCCCCCC(=O)OCCCC
The activity change, negative = cytotoxicity of the first is higher: 8.63% [at 15.8 µM] for the first, -2.24% [at 15.8 µM] for the second.

With COC(=O)C1CC(=O)C(C(=O)OC)CC1=O (stereo not given) the activity change, negative = cytotoxicity was 2.08% [at 6.97 µM].
